Reference: PubChem BioAssay (NCATS)
Results filed as inconclusive are left out. A call without a number means that no potency is given here. Calls of active or inactive are those of the source. The call rests on the fitted dose curve; in most records, active means well fitted cell-killing curve with a large enough effect; inconclusive means small, poorly fitted or top-dose-only effect; inactive means flat fitted curve, though single readings scatter.

Assay: qHTS of pediatric cancer cell lines to identify multiple opportunities for drug repurposing: Primary screen for BT-12 cells (AID 1347101); further: nearly all actives have a fitted effect of over 25% in size
Conditions: BT-12 viability, CellTiter-Glo luminescence, 48 h; series mostly up to 57.3 µM
How it was run: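 Cells (500-1,000/well) rested 5 h, then received compounds for 48 h; metabolically active cells were measured by CellTiter-Glo luminescence. Final concentrations spanned up to 46 µM (MIPE, 11-point) or 0.59 nM-46 µM (NPC, 8-point) in primary screens, 11-point in follow-ups.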

SMILES | Potency
CN1CCC(N(Cc2ccccc2)c2ccccc2)CC1 | inactive
C[N+]1(C)[C@@H]2CC[C@H]1CC(OC(=O)C(CO)c1ccccc1)C2 (some centres not stated) | inactive
COCC(=O)N(c1c(C)cccc1C)C(C)C(=O)OC (configuration not stated) | inactive
Cc1c(Cl)c(=O)oc2cc(OP(=O)(OCCCl)OCCCl)ccc12 | inactive
CCOC(=O)NC(O)C(Cl)(Cl)Cl (configuration not stated) | inactive
CN1C(=O)CN=C(c2ccccc2)c2cc(Cl)ccc21 | inactive
CCCN(CCC)CCc1c[nH]c2ccccc12 | inactive
CC(C)[N+](C)(CCC(C(N)=O)(c1ccccc1)c1ccccc1)C(C)C | inactive
CCCCCCCCC(=O)NCc1ccc(O)c(OC)c1 | inactive
CNC(=O)NC(O)C(Cl)(Cl)Cl (configuration not stated) | inactive
CCOC(=O)C1(c2ccccc2)CCN(CCc2ccc(N)cc2)CC1 | inactive
c1ccc2nc(N3CCNCC3)ccc2c1 | inactive
CC1N=C(N)OC1c1ccccc1 (configuration not stated) | inactive
O=C(CBr)Nc1ccc(Cl)cc1C(=O)c1ccccc1F | inactive
ClCCCN1CCN(c2cccc(Cl)c2)CC1 | inactive
COc1ccc2[nH]cc(CCN(C(C)C)C(C)C)c2c1 | inactive
CC(Cc1ccccc1)NCCCCl (configuration not stated) | inactive
O=C1CN2CCOC2(c2ccccc2Cl)c2cc(Cl)ccc2N1 (configuration not stated) | inactive
C[N+]1(CCC(C(N)=O)(c2ccccc2)c2ccccc2)CCCCC1 | inactive
CN1C(=O)[C@@H](NC(=O)c2cc3ccccc3[nH]2)N=C(c2ccccc2)c2ccccc21 | inactive
CCOC(C(=O)OCCN(C)C)(c1ccccc1)c1ccccc1 | inactive
CC(C(O)c1ccccc1)N(C)C/C=C/c1ccccc1 (configuration not stated) | inactive
